Results from PubChem BioAssay.
The source made the active and inactive calls.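 The calls were made as follows, unless noted: active = inhibition of the reporter signal at or above 50%; inactive = inhibition below 50%.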

Columns and labels:
[1] = inhibitors of TNFa-induced NFkB p65 translocation, primary screen, imaging, HUVEC, MLSMR starter and 10KST1 sets (AID 438;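 active = inhibition above 20% together with a positive visual image hit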;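 also: compound added about 3h40 before a 20 min TNFalpha stimulation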;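 as to inhibition: signal is the nuclear over cytoplasmic p65 intensity ratio per well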); conditions: HUVEC TNFa-induced p65 nuclear translocation; cell count: measured here: nuclei count (cytotoxicity indicator), at 2.08 µM; inhibition: at 2 µM, stronger effect = higher value, 0% TNFa-plus-vehicle, 100% no-TNFa wells
[2] = reduction of polyQ htt aggregates in cells – imaging, exon1htt(103Q)mCFP cells, high-content imaging, primary screen (AID 483;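 active = visual image review flags a hit and inhibition of aggregation exceeds 20%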;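 also: compound exposure lasted 3 days before fixation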;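 as to nuclei count: percent of the per-plate median nuclei count of sample wells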); conditions: exon1htt(103Q)mCFP cell line, aggregate imaging, at 2 µM; inhibition of aggregation: stronger effect = higher value; nuclei count: measured here: cell count, toxicity
[3] = endothelial E-selectin expression blockers – imaging, HUVEC, immunofluorescence, MLSMR starter and 10KST1 sets, primary screen (AID 487;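 active = visually confirmed hit in the image check and inhibition above 20%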;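 as to inhibition: signal is fraction of cell area covered by stained E-selectin grains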;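 as to nuclei count: 100% = median nuclei count of all wells on the same plate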); conditions: HUVEC TNFalpha-induced E-selectin immunofluorescence imaging, at 2 µM; inhibition: stronger effect = higher value; nuclei count: measured here: cell number, toxicity
[4] = target: Voltage-gated potassium channel subunit beta-2 (Rattus norvegicus) (UniProt P62483); assay: inhibitors of rat Kvbeta2 reductase activity – biochemical, NADPH fluorescence, primary screen (AID 622;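 active = fluorescence slope higher than the sample average by over 3 SD, cut at about -0.22 in these data, passing the limit was not always enough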;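 also: slope of raw intensity against log time taken from 70 to 1610 s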); conditions: recombinant KvBeta, 4-cyanobenzaldehyde reduction, at 10 µM, stronger effect = higher value
[5] = target: Voltage-gated potassium channel subunit beta-2 (Rattus norvegicus) (UniProt P62483); assay: enhancers of rat Kvbeta2 NADPH turnover – biochemical, NADPH fluorescence, primary screen (AID 623;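 active = NADPH fluorescence slope more negative than the mean of all samples by about 3 SD, 99.7% confidence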;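 also: fluorescence intensity change per second fitted from 20 to 320 s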); conditions: Recombinant KvBeta, NADPH fluorescence decrease slope, 10 min; at 10 µM; stronger effect = lower value
[6] = target: Alpha-2C adrenergic receptor (Homo sapiens) (UniProt P18825); assay: compounds altering alpha2C-coupled GIRK flux – cell-based, HEK293 alpha2C/GIRK1/2, thallium flux, primary screen (AID 624;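 active = fluorescence slope after compound addition differing from the mean of all screened samples at 99.7% confidence, in either direction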;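 also: slope of fluorescence ratio to pre-addition baseline per second over 15 to 24 s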); conditions: thallium flux BTC fluorescence, at 10 µM, actives lie on both sides
[7] = blockers of RIG-like receptor reporter activation – cell-based, Sendai virus stimulus, luciferase, 10K MLSCN set, TLR/RLR signaling modifier project, primary screen (AID 602276;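 active = inhibition at or above 50% at 10 µM; inactive = inhibition below 50%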;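 also: firefly luciferase from ISG56 promoter only with Renilla not read in this screen; 0% = Sendai virus plus DMSO and 100% = medium plus DMSO without virus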); conditions: HEK293 RL24 IRF3 luciferase reporter, at 10 µM, stronger effect = higher value
[8] = TLR3 IRF3 reporter activation blockers – cell-based, poly I:C stimulus, luciferase, 10K MLSCN set, primary screen (AID 602277); conditions: HEK293-TLR3 RL24 IRF3 luciferase reporter, at 10 µM, stronger effect = higher value

Sequence of Voltage-gated potassium channel subunit beta-2 (Rattus norvegicus) (P62483 whole entry, looked up): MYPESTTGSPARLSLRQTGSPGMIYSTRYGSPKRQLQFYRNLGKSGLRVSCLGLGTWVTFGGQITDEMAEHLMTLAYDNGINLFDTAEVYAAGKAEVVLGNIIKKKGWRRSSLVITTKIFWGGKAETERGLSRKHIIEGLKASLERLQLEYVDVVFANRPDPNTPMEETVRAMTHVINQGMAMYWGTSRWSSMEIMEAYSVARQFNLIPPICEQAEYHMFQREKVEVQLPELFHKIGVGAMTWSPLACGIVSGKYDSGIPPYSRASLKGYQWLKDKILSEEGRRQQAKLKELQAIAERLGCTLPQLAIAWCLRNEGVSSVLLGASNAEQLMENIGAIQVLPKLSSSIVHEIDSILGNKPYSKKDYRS
Sequence of Alpha-2C adrenergic receptor (Homo sapiens) (P18825 whole entry, looked up): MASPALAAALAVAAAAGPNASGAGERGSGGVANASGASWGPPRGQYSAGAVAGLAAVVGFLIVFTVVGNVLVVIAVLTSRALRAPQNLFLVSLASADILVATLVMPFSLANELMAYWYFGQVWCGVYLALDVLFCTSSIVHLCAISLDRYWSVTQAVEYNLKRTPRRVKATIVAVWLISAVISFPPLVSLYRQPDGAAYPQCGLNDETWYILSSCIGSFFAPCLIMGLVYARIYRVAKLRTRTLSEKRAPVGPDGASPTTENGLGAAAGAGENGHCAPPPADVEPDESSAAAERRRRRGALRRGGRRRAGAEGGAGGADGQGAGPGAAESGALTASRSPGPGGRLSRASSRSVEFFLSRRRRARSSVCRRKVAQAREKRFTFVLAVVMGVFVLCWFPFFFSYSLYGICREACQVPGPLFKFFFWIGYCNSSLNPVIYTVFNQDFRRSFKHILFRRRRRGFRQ

Structure (SMILES) | cell count [1] | inhibition [1] | inhibition of aggregation [2] | nuclei count [2] [%] | inhibition [3] | nuclei count [3] [%] | fluorescence slope [4] | NADPH fluorescence slope [5] | slope [6] | inhibition [7] | inhibition [8]
COc1ccc(NC(=O)C(C)NS(=O)(=O)c2ccccc2)cc1Cl (configuration not stated) | 315 | -15.9% (inactive) | 2.6% (inactive) | 116 | -51.4% (inactive) | 65 | -0.369 (inactive) | 7.6e-06 (inactive) | 0.00596 (inactive) | 8.06% (inactive) | 17.6% (inactive)
COc1ccc(-c2ccc(-c3noc(-c4ccccc4)n3)c(OC)n2)cc1 | 359 | 1.8% (inactive) | -12.7% (inactive) | 84.2 | 5% (inactive) | 88.8 | -0.0356 (inactive) | -4.5e-06 (inactive) | 0.0074 (inactive) | -7.23% (inactive) | -29.4% (inactive)
O=C(C1CCN(C2CC(=O)N(c3ccc(F)cc3)C2=O)CC1)N1CCOCC1 (configuration not stated) | 326 | 6.1% (inactive) | 19.1% (inactive) | 79.5 | 12.7% (inactive) | 75.9 | -0.512 (inactive) | -2.5e-05 (inactive) | 0.00647 (inactive) | 7.33% (inactive) | 13% (inactive)
Cc1ccnc(SCCn2c(N3CCN(Cc4ccccc4)CC3)nc3c2c(=O)[nH]c(=O)n3C)n1 | 665 | -22.3% (inactive) | 0.8% (inactive) | 120 | -36.7% (inactive) | 96.2 | -0.542 (inactive) | -3.1e-05 (inactive) | 0.00641 (inactive) | -0.348% (inactive) | 0.626% (inactive)
COc1cccc(NC(=O)C2C3C=CC4(O3)C2C(=O)N(C(C)C)C4C(=O)NC2CCCCC2C)c1 (configuration not stated) | 424 | 2.6% (inactive) | -8.5% (inactive) | 110 | -98.5% (inactive) | 114 | -0.525 (inactive) | 3.5e-06 (inactive) | 0.00614 (inactive) | 2.64% (inactive) | 7.71% (inactive)
CCOC(=O)CSc1nnc(NC(=O)c2cccc(S(=O)(=O)N3CCCCC3)c2)s1 | 626 | -1.1% (inactive) | -6.5% (inactive) | 107 | 20.8% (inactive) | 102 | -0.37 (inactive) | -9.8e-06 (inactive) | 0.00424 (inactive) | 12.1% (inactive) | 26.3% (inactive)
Cn1cc(Br)c(C(=O)NC2CCCCC2)n1 | 483 | -5.1% (inactive) | -0.3% (inactive) | 105 | -145% (inactive) | 238 | -0.408 (inactive) | 1.7e-05 (inactive) | 0.00924 (inactive) | 7.35% (inactive) | 5.88% (inactive)
CCCCSc1cc(C)nc2ncnn12 | 416 | -4% (inactive) | -3.2% (inactive) | 117 | 12.1% (inactive) | 119 | -0.492 (inactive) | 3.1e-05 (inactive) | 0.00349 (inactive) | -10.9% (inactive) | 9.98% (inactive)
O=C(c1ccc(CSCc2ccccc2F)o1)N1CCN(c2ccc(N3CCOCC3)nn2)CC1 | 504 | -13.1% (inactive) | 40.2% (inactive) | 79.3 | -7.9% (inactive) | 101 | -0.435 (inactive) | -1.8e-06 (inactive) | 0.00478 (inactive) | 4.73% (inactive) | 15.4% (inactive)
COc1cc(C2c3c(oc4c(C)cc(C)cc4c3=O)C(=O)N2Cc2cccnc2)ccc1O (configuration not stated) | 627 | -2.7% (inactive) | 0.2% (inactive) | 107 | 12.8% (inactive) | 99.8 | -0.476 (inactive) | -3.3e-05 (inactive) | 0.00579 (inactive) | 16.4% (inactive) | 21.2% (inactive)
CCc1nnc(NC(=O)C2CCCN2S(=O)(=O)c2ccc(C)cc2)s1 (configuration not stated) | 445 | -8.4% (inactive) | 24.1% (inactive) | 60.3 | 25.4% (inactive) | 123 | -0.41 (inactive) | 1.6e-05 (inactive) | 0.00581 (inactive) | 2.82% (inactive) | 15.9% (inactive)
CS(=O)(=O)N(CC(=O)NCc1ccncc1)Cc1ccc(Cl)cc1 | 614 | 8.7% (inactive) | -13.4% (inactive) | 107 | -83.3% (inactive) | 121 | -0.471 (inactive) | -1.2e-06 (inactive) | 0.00437 (inactive) | 17.3% (inactive) | 18% (inactive)
CCOC(=O)c1c(C)[nH]c(C(=O)COC(=O)c2ccc(F)c(S(=O)(=O)N3CCOCC3)c2)c1C | 376 | 4.8% (inactive) | -173% (inactive) | 6.6 | -27.2% (inactive) | 105 | -0.6 (inactive) | -5.1e-05 (inactive) | 0.00426 (inactive) | 5.38% (inactive) | 13.3% (inactive)
CCN1CCN(CCCNC(=O)C2c3ccccc3C(=O)N(C)C2c2ccc(OC)cc2)CC1 (configuration not stated) | 567 | 15.4% (inactive) | -1.2% (inactive) | 82.8 | 31.9% (inactive) | 93.8 | -0.504 (inactive) | -1.6e-06 (inactive) | 0.00453 (inactive) | 2.59% (inactive) | 14% (inactive)
CCCCC(=O)NCCc1cc2ccc(OC)cc2[nH]c1=O | 341 | -17% (inactive) | 25.1% (inactive) | 84.4 | -5.9% (inactive) | 91.4 | -0.464 (inactive) | -0.000398 (inactive) | 0.00611 (inactive) | -3.47% (inactive) | 98.8% (active)
Cc1cc2ccccc2c(=O)n1CC(=O)Nc1ccc2c(c1)OCO2 | 455 | 0% (inactive) | -12.3% (inactive) | 108 | -85.2% (inactive) | 109 | -0.48 (inactive) | -2.6e-05 (inactive) | 0.00487 (inactive) | 2.31% (inactive) | 23.9% (inactive)
COc1cccc(NC(=O)N(Cc2ccco2)C(C)c2cccs2)c1 (configuration not stated) | 734 | -12.7% (inactive) | -16.2% (inactive) | 103 | -52.3% (inactive) | 114 | -0.469 (inactive) | 2.7e-05 (inactive) | 0.00569 (inactive) | 11% (inactive) | 15.1% (inactive)
O=C(Cn1cc2c(n1)CCCCC2)N1CCc2ccccc21 | 708 | -3.4% (inactive) | 18.5% (inactive) | 103 | -102% (inactive) | 109 | -0.52 (inactive) | -4.3e-05 (inactive) | 0.00739 (inactive) | 7.59% (inactive) | 34.4% (inactive)
COc1cccc(-c2nc3n(n2)C(c2cccs2)C(C(=O)Nc2cccnc2)=C(C)N3)c1 (configuration not stated) | 735 | -20.1% (inactive) | 30.4% (inactive) | 111 | -65.8% (inactive) | 113 | -0.365 (inactive) | 1.9e-05 (inactive) | 0.00588 (inactive) | 22.3% (inactive) | 32.8% (inactive)
O=C(OCN1C(=O)c2ccccc2C1=O)C1CCCCC1 | 391 | 3.5% (inactive) | 3.5% (inactive) | 95.3 | -43.8% (inactive) | 113 | -0.348 (inactive) | -5e-05 (inactive) | 0.00442 (inactive) | 6.81% (inactive) | 12.4% (inactive)
COC(=O)C1(C#N)C(c2ccccc2)C1(C(=O)OC)C(=O)OC (configuration not stated) | 450 | 2.6% (inactive) | -8.3% (inactive) | 103 | -21.2% (inactive) | 118 | -0.522 (inactive) | -2.1e-05 (inactive) | 0.00516 (inactive) | 13.2% (inactive) | 26.1% (inactive)
O=C(NCCCN1CCCC1=O)c1ccc2c(=O)n(Cc3ccco3)c(=S)[nH]c2c1 | 653 | -16.6% (inactive) | -35.1% (inactive) | 74 | -69.5% (inactive) | 101 | -0.572 (inactive) | 2.7e-05 (inactive) | 0.00624 (inactive) | 0.725% (inactive) | -15.6% (inactive)
O=C(CCCOc1ccccc1)N1CCN(c2ccccn2)CC1 | 232 | -4.8% (inactive) | 15.3% (inactive) | 53.2 | -18.6% (inactive) | 78 | -0.487 (inactive) | -3.3e-07 (inactive) | 0.00525 (inactive) | 2.47% (inactive) | -54.1% (inactive)
CCOC(=O)CNC(=O)Nc1nnc(-c2ccc(OCC)cc2)o1 | 486 | -30.9% (inactive) | 3.3% (inactive) | 91.3 | -12.6% (inactive) | 103 | -0.591 (inactive) | 2.1e-05 (inactive) | 0.00589 (inactive) | -14.6% (inactive) | -13.9% (inactive)
CCc1ccc2[nH]c(=O)c(C(c3nnnn3CC3CCCO3)N3CCCc4ccccc43)cc2c1 (configuration not stated) | 339 | -8.5% (inactive) | 12.7% (inactive) | 87.5 | 22.4% (inactive) | 97.3 | -0.422 (inactive) | -4.4e-05 (inactive) | 0.00442 (inactive) | 22.7% (inactive) | 32.6% (inactive)
Cc1ccc(-c2ccc(SCC(=O)Nc3nonc3C)nn2)cc1 | 413 | 2.2% (inactive) | -2% (inactive) | 103 | -24.8% (inactive) | 108 | -0.283 (inactive) | -5.6e-05 (inactive) | 0.00591 (inactive) | 9.6% (inactive) | 15.8% (inactive)
O=C(Nc1ccc2c(c1)nc1n2CCN(Cc2ccccc2)C1)c1cccs1 | 420 | -13.3% (inactive) | 6.4% (inactive) | 89.3 | 11.1% (inactive) | 73.9 | -0.461 (inactive) | -0.000271 (inactive) | 0.00505 (inactive) | -17.8% (inactive) | -84.2% (inactive)
